SENP7 inh = SENP7 protease inhibitors, primary screen, biochemical, luminescence, uHTS | Sentrin-specific protease 7 (Homo sapiens), Q9BQF6 | recombinant SENP7, Z-RLRGG-aminoluciferin luminescence, 40 min | inhibition, % at 5 µM | actives 1.5% (n = 330,000) | AID 434973, 2010;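 active = inhibition above about 50% at the single test dose, limit read from the data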
Target sequence (Q9BQF6 706-1050 limits assumed): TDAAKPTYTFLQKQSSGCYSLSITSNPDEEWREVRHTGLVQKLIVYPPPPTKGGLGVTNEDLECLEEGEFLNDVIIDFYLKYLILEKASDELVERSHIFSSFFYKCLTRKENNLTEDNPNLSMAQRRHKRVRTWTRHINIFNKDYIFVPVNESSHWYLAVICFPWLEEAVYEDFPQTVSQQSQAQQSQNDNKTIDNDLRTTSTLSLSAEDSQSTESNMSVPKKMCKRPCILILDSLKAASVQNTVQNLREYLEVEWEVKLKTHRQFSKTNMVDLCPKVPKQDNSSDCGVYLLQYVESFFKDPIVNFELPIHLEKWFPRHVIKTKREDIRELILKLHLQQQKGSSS
SENP8 block-1 = human SENP8 protease inhibitors, primary screen, biochemical, fluorescence, Nedd8 protein substrate, uHTS. actives 0.64% (n = 360,000). inhibition, % at 20 µM. AID 602440, 2012. recombinant SENP8. Sentrin-specific protease 8 (Homo sapiens), Q96LD8; in the data active = inhibition mostly above about 40%, no sharp cut-off; inactive = mostly below about 27%
Target sequence (Q96LD8 whole entry, looked up): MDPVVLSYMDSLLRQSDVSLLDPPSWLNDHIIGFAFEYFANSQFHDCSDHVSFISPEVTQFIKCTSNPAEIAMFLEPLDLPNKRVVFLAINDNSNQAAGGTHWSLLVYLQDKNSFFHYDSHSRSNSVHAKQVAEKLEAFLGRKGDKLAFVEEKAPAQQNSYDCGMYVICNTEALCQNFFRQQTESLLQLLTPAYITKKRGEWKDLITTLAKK
SENP6 block = SENP6 protease inhibitors, primary screen, biochemical, luminescence, uHTS | Sentrin-specific protease 6 (Homo sapiens), Q9GZR1 | actives 1.8% (n = 330,000) | Recombinant SENP6 catalytic domain, aminoluciferin luminescence | AID 2599, 2010 | inhibition, % at 10 µM;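 active = inhibition above about 50% at the single tested dose, limit read from the data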
SENP8 block-2 = SENP8 protease inhibitors, primary screen, biochemical, luminescence; Sentrin-specific protease 8 (Homo sapiens), Q96LD8; actives 1.2% (n = 330,000); inhibition, % at 10 µM; purified SENP8, Z-RLRGG-aminoluciferin cleavage; AID 2540, 2010; in the data active = inhibition above about 50%
Platelet DG rel = inhibitors of platelet dense granule secretion, primary screen, cell-based, MLPCN, human platelets. human platelet-rich plasma, SFLLRN dense granule ATP release, luminescence. inhibition, %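 (compounds screened at 7.5 µM in platelet-rich plasma)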. actives 0.22% (n = 300,000). AID 1663, 2009;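 active = mean replicate score, as percent of positive control, at or above 50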
SENP8 conf = SENP8 protease inhibitors, retest, confirmation, biochemical, luminescence, single concentration; shares compounds with SENP7 inh; Recombinant SENP8, Z-RLRGG-aminoluciferin luminescence, 60 min; AID 488912, 2010; actives 40% (n = 6,200); inhibition, % at 12.5 µM;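 active = mean inhibition across replicates above about 50%, limit read from the data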
SENP6 confirm = SENP6 protease inhibitors, confirmation, biochemical, luminescence, single concentration | shares compounds with SENP7 inh | actives 58% (n = 6,200) | inhibition, % at 12.5 µM | recombinant SENP6, Z-RLRGG-aminoluciferin luminescence | AID 488915, 2010
SENP7 conf = SENP7 protease inhibitors, retest, confirmation, biochemical, luminescence, single concentration; shares compounds with SENP7 inh; recombinant SENP7, Z-RLRGG-aminoluciferin luminescence, 40 min; actives 69% (n = 6,200); inhibition, % at 12.5 µM
Casp3 SENP sel = caspase-3 protease inhibitors, confirmation, selectivity assay for SENP inhibitor project, biochemical, single concentration. shares compounds with SENP7 inh. purified caspase-3, Z-DEVD-aminoluciferin luminescence, 60 min. inhibition, % at 12.5 µM. actives 60% (n = 6,200). AID 488918, 2010;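 active = mean inhibition above about 50%, limit read from the data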
Luc interf = interferes with luciferase luminescence in SENP counter-screen; shares compounds with SENP7 inh; Pre-incubated SENP8/Z-RLRGG-aminoluciferin, luciferase luminescence interference; inhibition, % at 12.5 µM; actives 39% (n = 6,200); AID 488919;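 active = mean inhibition above about 50% when retested at one dose, limit read from the data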
Hits are given with their value; . = inactive; / = no result given. Hits are enriched below; roughly 2.4% of the tested compounds scored in any of these assays.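 Rule for the calls, unless noted: active = mean inhibition above about 50% in the one-dose retest (limit read from the data); inactive = the rest.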

SMILES	SENP7 inh	SENP8 block-1	SENP6 block	SENP8 block-2	Platelet DG rel	SENP8 conf	SENP6 confirm	SENP7 conf	Casp3 SENP sel	Luc interf
Clc1cccc(-c2ccc(-c3nc4ccccn4c3NCc3ccccc3)cc2)c1	53.4	.	.	64.8	/	.	.	71.1	.	.
O=C1CN(S(=O)(=O)c2ccc([N+](=O)[O-])cc2)CC(=O)N1	.	.	.	.	.	/	/	/	/	/
CSCCC(NS(=O)(=O)c1ccccc1F)C(=O)NCc1ccncc1 (configuration not stated)	.	.	.	.	.	/	/	/	/	/
COC(=O)c1cccc(NC(=O)c2onc3c2CCCC3)c1	79.0	.	92.0	76.2	.	.	.	78.6	61.4	64.6
Cc1cccnc1Nc1nc(-c2ccc(O)cc2O)cs1	.	.	68.5	56.4	.	81.3	81.1	92.5	.	.
c1ccc(-c2csc(Nc3ccccn3)n2)cc1	98	.	96	94	.	.	96	102	82	79
O=[N+]([O-])c1ccc(N2CCN(Cc3ccccc3)CC2)s1	.	.	.	.	.	/	/	/	/	/
O=C(Nc1ccc(NC(=O)c2ccco2)cc1)c1ccc2c(c1)OCO2	62	.	54	.	.	.	.	.	.	.
COc1ccc(/C=N\Nc2ccccc2[N+](=O)[O-])c(C(=O)O)c1OC	.	.	.	.	.	/	/	/	/	/
O=C(Nc1nnc(-c2ccco2)o1)c1ccc2ccccc2c1	.	.	71	.	.	.	.	.	.	.
O=C1C(C2=C(O)c3ccccc3C2=O)=Nc2ccccc21	.	60	89	79	.	.	95	100	60	.
O=C1c2ccccc2C(=O)C1c1ccc(Cl)cc1	.	.	82	77	.	89	92	99	89	88
Cc1ccc2nc(-c3ccccn3)[nH]c2c1	91	.	90	83	58	92	91	100	96	91
CN(C)c1ccc(/C=C/C(=O)c2ccc3c(c2)OCO3)cc1	88	.	91	88	/	95	94	101	83	66
Nc1nc(Nc2ccc(Cl)cc2)c(NC=O)c(=O)[nH]1	.	.	.	.	.	/	/	/	/	/
CC(C)[C@H](NC(=O)c1cccc(CN(Cc2ccccc2)C(=O)/C=C/c2ccccc2)c1)C(=O)O	.	.	.	.	.	/	/	/	/	/
CCN(CC)CCCNC1=C(Cl)C(=O)c2ccccc2C1=O	.	47	75	.	.	.	67	.	55	.
C[C@H]1CN([C@@H](C)CO)C(=O)c2cc(NC(=O)NC3CCCCC3)ccc2O[C@H]1CN(C)C(=O)Nc1ccc(C(F)(F)F)cc1	.	.	.	.	/	/	/	/	/	/
CC(N)c1ccc(Cl)cc1Cl (configuration not stated)	.	.	.	.	.	/	/	/	/	/
CCc1sc(C(=O)Nc2nc(-c3ccccn3)cs2)cc1C	.	.	.	.	/	/	/	/	/	/
COCCCNC1=C(Cl)C(=O)c2ccccc2C1=O	.	.	.	.	.	/	/	/	/	/
Cn1ccsc1=NC(=O)c1ccc(OC(F)(F)F)cc1	61	.	63	51	.	56	58	88	62	66
CC(=O)c1ccc(NC2=C(N3CCOCC3)C(=O)c3ccccc3C2=O)cc1	.	59	53	.	.	.	56	.	.	.
O=C(Nc1cccc(O)c1)c1ccc(C(F)(F)F)cc1	72.2	.	74.3	66.9	.	68.3	70.0	92.4	71.6	63.6
CN(C)c1ccc(N/C=C/C(=O)c2ccc(F)cc2)cc1	100	.	98	94	95	.	61	.	71	.
SMILES	SENP7 inh	SENP8 block-1	SENP6 block	SENP8 block-2	Platelet DG rel	SENP8 conf	SENP6 confirm	SENP7 conf	Casp3 SENP sel	Luc interf
COc1ccc(C2NN=C(c3ccc(C)cc3)S2)cc1OC (configuration not stated)	94	.	93	92	.	.	.	.	.	.
CC(C)NC(=O)C1(C)CSCC(=O)N1Cc1cccs1 (configuration not stated)	/	.	/	/	/	/	/	/	/	/
O=C(Nc1ccc2[nH]ccc2c1)c1ccccc1	.	.	.	.	.	/	/	/	/	/
CC(=O)Nc1sc(C)c(C)c1C(=O)OCC(=O)Nc1cccc(C)c1	.	.	.	.	/	/	/	/	/	/
CC(=O)N1CCN(C(=O)COC(=O)CNC(=O)c2ccccc2C)CC1	.	.	.	.	.	/	/	/	/	/
CCc1ccc(OC(=O)/C=C/c2ccco2)cc1	81.2	.	89.1	69.5	.	.	76.6	93.9	50.3	.
Fc1ccc(/C=N/Nc2nccnc2Cl)cc1	94	.	93	86	.	93	93	100	96	92
CCc1sc(C(=O)Nc2ncccc2C)cc1C	.	.	.	.	.	/	/	/	/	/
Cc1nc(NC(=O)c2ccc(F)cc2)sc1C(=O)Nc1ccc2c(c1)CCC2	.	.	.	.	.	/	/	/	/	/
NC1CCN(c2c(F)cc3c(=O)c(C(=O)O)cn(C4CC4)c3c2Cl)C1 (configuration not stated)	66.9	.	.	.	.	.	.	.	.	.
CC(C)(C)c1nnc2sc(SCCN3C(=O)c4ccccc4C3=O)nn2c1=O	.	.	.	.	.	/	/	/	/	/
O=C(O)CC1S/C(=N\N=C/c2ccccc2)N(c2ccc(O)cc2)C1=O (configuration not stated)	.	.	.	.	.	/	/	/	/	/
CC(=O)C1=CCC(c2ccccc2F)N(S(=O)(=O)c2ccc(C)cc2)C1 (configuration not stated)	/	.	/	/	/	/	/	/	/	/
O=C(/C=C\Nc1ccccc1Br)c1ccc2c(c1)OCO2	89	.	87	86	.	84	93	98	78	.
Cc1ccc(C2=NCCn3c2c2ccccc2[n+]3[O-])cc1	.	.	.	.	.	/	/	/	/	/
C=CCn1c(CSc2nc3ccccc3s2)nnc1SCC(=O)NCCN1CCOCC1	.	.	.	.	.	/	/	/	/	/
COCC(C)NC(=O)c1cc2cccc([N+](=O)[O-])c2[nH]1 (configuration not stated)	.	.	.	.	.	/	/	/	/	/

Assay outcomes as filed in PubChem BioAssay.
